Measured values: article PMC7862700, “An all-to-all approach to the identification of sequence-specific readers for epigenetic DNA modifications on cytosine”

What was measured:
Assay in all cases: DAPPL (digital affinity profiling via proximity ligation, sequencing); 10 mM Tris-HCl pH 7.5, 50 mM NaCl, 1 mM DTT, 4% glycerol, room temperature, 30 min; GST-TFs on glutathione beads, 16-mer random dsDNA library, 0.1% formaldehyde crosslink after washing; high values mean tight binding
Settings in all cases: protein: recombinant; tags: N-terminal GST; dsDNA, one strand shown
ERF = target: T1, ERF (Homo sapiens, UniProt P50548 1-548)
T1 sequence: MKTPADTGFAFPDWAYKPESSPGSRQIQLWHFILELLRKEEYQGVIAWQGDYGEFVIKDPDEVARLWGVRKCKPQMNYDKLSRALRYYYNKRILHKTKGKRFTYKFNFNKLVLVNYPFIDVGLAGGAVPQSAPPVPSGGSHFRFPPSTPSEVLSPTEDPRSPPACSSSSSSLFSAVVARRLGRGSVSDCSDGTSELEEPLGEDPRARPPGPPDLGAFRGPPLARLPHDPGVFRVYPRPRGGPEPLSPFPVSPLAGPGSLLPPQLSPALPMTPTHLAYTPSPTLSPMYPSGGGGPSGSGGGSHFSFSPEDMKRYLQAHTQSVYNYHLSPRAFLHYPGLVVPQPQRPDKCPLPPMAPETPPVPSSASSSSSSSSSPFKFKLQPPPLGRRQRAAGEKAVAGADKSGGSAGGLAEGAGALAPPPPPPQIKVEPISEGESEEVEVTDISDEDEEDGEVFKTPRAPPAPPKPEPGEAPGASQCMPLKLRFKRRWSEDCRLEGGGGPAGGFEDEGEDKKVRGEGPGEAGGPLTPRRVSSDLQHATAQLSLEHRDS
Summary of the method: (§1)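 Beads coated with glutathione captured GST-fused human transcription factors that had been expressed in yeast, and the factors were then given DNA barcodes and pooled with a tag-only sample. The pools were incubated with 200 nmole of a random double-stranded 16-mer DNA library in Tris/NaCl/DTT/glycerol buffer for 30 min at room temperature, washed, crosslinked with 0.1% formaldehyde and proximity-ligated with BsaI/T4 ligase at 37 °C for 1 h. PCR amplification and Illumina NextSeq500 sequencing came last. Binding signal is each hexamer's read frequency for a factor divided by its frequency for the tag-only sample.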

ETV3L = target: T2, ETV3L (Homo sapiens, UniProt Q6ZN32 1-361)
T2 sequence: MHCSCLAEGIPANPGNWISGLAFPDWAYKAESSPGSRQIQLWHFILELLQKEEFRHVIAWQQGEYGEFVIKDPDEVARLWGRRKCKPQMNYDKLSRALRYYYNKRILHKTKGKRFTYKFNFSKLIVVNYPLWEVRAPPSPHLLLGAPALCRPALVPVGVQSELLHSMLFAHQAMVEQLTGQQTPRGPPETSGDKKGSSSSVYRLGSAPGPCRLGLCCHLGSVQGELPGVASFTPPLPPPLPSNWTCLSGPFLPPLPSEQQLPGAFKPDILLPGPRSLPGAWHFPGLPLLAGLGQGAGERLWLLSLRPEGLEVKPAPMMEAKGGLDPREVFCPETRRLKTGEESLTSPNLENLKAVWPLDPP
Summary of the method: as §1

ETS2 = target: T3, ETS2 (Homo sapiens, UniProt P15036 1-469)
T3 sequence: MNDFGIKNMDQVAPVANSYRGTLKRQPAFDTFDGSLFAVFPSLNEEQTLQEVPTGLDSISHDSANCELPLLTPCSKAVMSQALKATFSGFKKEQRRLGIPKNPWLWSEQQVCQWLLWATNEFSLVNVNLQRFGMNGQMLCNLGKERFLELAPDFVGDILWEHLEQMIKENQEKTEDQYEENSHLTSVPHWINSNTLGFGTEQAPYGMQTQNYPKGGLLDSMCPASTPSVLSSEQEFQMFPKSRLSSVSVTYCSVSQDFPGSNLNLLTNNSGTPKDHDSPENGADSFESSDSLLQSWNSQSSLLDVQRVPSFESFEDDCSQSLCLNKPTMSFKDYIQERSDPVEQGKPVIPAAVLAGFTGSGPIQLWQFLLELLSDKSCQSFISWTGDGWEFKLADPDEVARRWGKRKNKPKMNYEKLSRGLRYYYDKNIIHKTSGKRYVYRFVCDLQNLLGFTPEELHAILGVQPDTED
Summary of the method: as §1

SPDEF = target: T4, SPDEF (Homo sapiens, UniProt O95238 1-335)
T4 sequence: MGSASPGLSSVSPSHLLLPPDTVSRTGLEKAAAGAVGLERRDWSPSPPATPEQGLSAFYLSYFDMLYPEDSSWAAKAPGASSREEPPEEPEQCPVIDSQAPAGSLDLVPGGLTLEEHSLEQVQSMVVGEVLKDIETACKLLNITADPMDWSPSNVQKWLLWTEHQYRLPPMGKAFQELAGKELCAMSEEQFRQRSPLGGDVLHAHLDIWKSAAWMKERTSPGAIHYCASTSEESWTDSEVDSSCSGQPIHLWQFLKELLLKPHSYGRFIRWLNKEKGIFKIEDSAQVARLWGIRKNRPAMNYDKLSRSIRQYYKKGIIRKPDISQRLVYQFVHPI
Summary of the method: as §1

ETV7 = target: T5, ETV7 (Homo sapiens, UniProt Q9Y603 1-341)
T5 sequence: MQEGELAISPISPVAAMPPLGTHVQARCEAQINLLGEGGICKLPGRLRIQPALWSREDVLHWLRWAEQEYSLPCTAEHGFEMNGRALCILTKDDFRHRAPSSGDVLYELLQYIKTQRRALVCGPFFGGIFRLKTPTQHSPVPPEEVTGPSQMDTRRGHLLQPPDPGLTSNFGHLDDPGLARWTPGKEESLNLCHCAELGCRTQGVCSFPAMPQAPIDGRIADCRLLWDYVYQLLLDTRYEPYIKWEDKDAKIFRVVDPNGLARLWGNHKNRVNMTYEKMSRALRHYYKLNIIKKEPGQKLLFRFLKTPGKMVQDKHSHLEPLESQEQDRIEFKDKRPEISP
Summary of the method: as §1

ELF5 = target: T6, ELF5 (Homo sapiens, UniProt Q9UKW6-2 1-255)
T6 sequence: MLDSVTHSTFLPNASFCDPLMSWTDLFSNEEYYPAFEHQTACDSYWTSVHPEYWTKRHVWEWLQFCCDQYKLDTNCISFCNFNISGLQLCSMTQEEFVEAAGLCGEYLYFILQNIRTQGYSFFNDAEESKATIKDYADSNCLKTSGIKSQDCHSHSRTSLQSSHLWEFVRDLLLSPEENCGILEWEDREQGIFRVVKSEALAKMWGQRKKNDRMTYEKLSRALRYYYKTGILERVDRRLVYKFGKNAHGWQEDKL
Summary of the method: as §1

ETV3 = target: T7, ETV3 (Homo sapiens, UniProt P41162-2 1-143)
T7 sequence: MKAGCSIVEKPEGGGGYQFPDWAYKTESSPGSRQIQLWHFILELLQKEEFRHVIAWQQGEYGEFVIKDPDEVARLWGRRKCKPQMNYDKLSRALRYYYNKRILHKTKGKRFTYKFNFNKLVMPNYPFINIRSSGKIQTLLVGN
Summary of the method: as §1

ETV6 = ETV6 (Homo sapiens, UniProt P41212 1-452)
ETV6, sequence (P41212 whole entry): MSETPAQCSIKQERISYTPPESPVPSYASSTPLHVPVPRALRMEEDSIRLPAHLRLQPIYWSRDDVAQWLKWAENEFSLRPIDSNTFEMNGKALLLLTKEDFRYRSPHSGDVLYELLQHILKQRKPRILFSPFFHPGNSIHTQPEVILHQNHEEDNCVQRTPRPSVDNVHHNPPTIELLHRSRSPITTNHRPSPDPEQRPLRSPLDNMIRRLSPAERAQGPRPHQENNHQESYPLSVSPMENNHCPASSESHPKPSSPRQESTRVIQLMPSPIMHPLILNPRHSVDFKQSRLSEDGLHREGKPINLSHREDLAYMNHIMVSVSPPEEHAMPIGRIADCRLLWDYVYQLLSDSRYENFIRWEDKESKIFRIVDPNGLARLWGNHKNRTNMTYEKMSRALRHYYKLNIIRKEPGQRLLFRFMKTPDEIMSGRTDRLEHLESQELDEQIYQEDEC
Summary of the method: as §1

Sequence: CCGGTT
- binding signal (ERF): 1.82 fold enrichment (6-mer frequency, TF over GST control)
- binding signal (ETV3L): 1.94 fold enrichment (6-mer frequency, TF over GST control)
- binding signal (ETS2): 1.96 fold enrichment (6-mer frequency, TF over GST control)
- binding signal (SPDEF): 2.99 fold enrichment (6-mer frequency, TF over GST control)
- binding signal (ETV7): 1.77 fold enrichment (6-mer frequency, TF over GST control)
- binding signal (ELF5): 2.37 fold enrichment (6-mer frequency, TF over GST control)
- binding signal (ETV3): 2.05 fold enrichment (6-mer frequency, TF over GST control)
- binding signal (ETV6): 2.19 fold enrichment (6-mer frequency, TF over GST control)

Sequence: GGGTTT
- binding signal (ERF): 1.17 fold enrichment (6-mer frequency, TF over GST control)
- binding signal (ETV3L): 1.1 fold enrichment (6-mer frequency, TF over GST control)
- binding signal (ETS2): 1.1 fold enrichment (6-mer frequency, TF over GST control)
- binding signal (SPDEF): 1 fold enrichment (6-mer frequency, TF over GST control)
- binding signal (ETV7): 1.12 fold enrichment (6-mer frequency, TF over GST control)
- binding signal (ELF5): 1.1 fold enrichment (6-mer frequency, TF over GST control)
- binding signal (ETV3): 1.18 fold enrichment (6-mer frequency, TF over GST control)
- binding signal (ETV6): 1.07 fold enrichment (6-mer frequency, TF over GST control)

Sequence: ATATGT
- binding signal (ERF): 1.25 fold enrichment (6-mer frequency, TF over GST control)
- binding signal (ETV3L): 1.17 fold enrichment (6-mer frequency, TF over GST control)
- binding signal (ETS2): 1.19 fold enrichment (6-mer frequency, TF over GST control)
- binding signal (SPDEF): 1.13 fold enrichment (6-mer frequency, TF over GST control)
- binding signal (ETV7): 1.16 fold enrichment (6-mer frequency, TF over GST control)
- binding signal (ELF5): 1.13 fold enrichment (6-mer frequency, TF over GST control)
- binding signal (ETV3): 1.1 fold enrichment (6-mer frequency, TF over GST control)
- binding signal (ETV6): 1.07 fold enrichment (6-mer frequency, TF over GST control)

Sequence: TCATGC
- binding signal (ERF): 1.13 fold enrichment (6-mer frequency, TF over GST control)
- binding signal (ETV3L): 1.12 fold enrichment (6-mer frequency, TF over GST control)
- binding signal (ETS2): 1.13 fold enrichment (6-mer frequency, TF over GST control)
- binding signal (SPDEF): 1.18 fold enrichment (6-mer frequency, TF over GST control)
- binding signal (ETV7): 1.17 fold enrichment (6-mer frequency, TF over GST control)
- binding signal (ELF5): 1.07 fold enrichment (6-mer frequency, TF over GST control)
- binding signal (ETV3): 1.18 fold enrichment (6-mer frequency, TF over GST control)
- binding signal (ETV6): 1.11 fold enrichment (6-mer frequency, TF over GST control)

Sequence: CGCCGA
- binding signal (ERF): 1.34 fold enrichment (6-mer frequency, TF over GST control)
- binding signal (ETV3L): 1.21 fold enrichment (6-mer frequency, TF over GST control)
- binding signal (ETS2): 1.22 fold enrichment (6-mer frequency, TF over GST control)
- binding signal (SPDEF): 1.15 fold enrichment (6-mer frequency, TF over GST control)
- binding signal (ETV7): 1.05 fold enrichment (6-mer frequency, TF over GST control)
- binding signal (ELF5): 1.1 fold enrichment (6-mer frequency, TF over GST control)
- binding signal (ETV3): 1.16 fold enrichment (6-mer frequency, TF over GST control)
- binding signal (ETV6): 1.16 fold enrichment (6-mer frequency, TF over GST control)

Sequence: CTAAAT
- binding signal (ERF): 1.35 fold enrichment (6-mer frequency, TF over GST control)
- binding signal (ETV3L): 1.43 fold enrichment (6-mer frequency, TF over GST control)
- binding signal (ETS2): 1.38 fold enrichment (6-mer frequency, TF over GST control)
- binding signal (SPDEF): 1.31 fold enrichment (6-mer frequency, TF over GST control)
- binding signal (ETV7): 1.34 fold enrichment (6-mer frequency, TF over GST control)
- binding signal (ELF5): 1.25 fold enrichment (6-mer frequency, TF over GST control)
- binding signal (ETV3): 1.4 fold enrichment (6-mer frequency, TF over GST control)
- binding signal (ETV6): 1.3 fold enrichment (6-mer frequency, TF over GST control)

Sequence: AGCGAC
- binding signal (ERF): 1.32 fold enrichment (6-mer frequency, TF over GST control)
- binding signal (ETV3L): 1.13 fold enrichment (6-mer frequency, TF over GST control)
- binding signal (ETS2): 1.15 fold enrichment (6-mer frequency, TF over GST control)
- binding signal (SPDEF): 1.01 fold enrichment (6-mer frequency, TF over GST control)
- binding signal (ETV7): 1.22 fold enrichment (6-mer frequency, TF over GST control)
- binding signal (ELF5): 1.2 fold enrichment (6-mer frequency, TF over GST control)
- binding signal (ETV3): 1.14 fold enrichment (6-mer frequency, TF over GST control)
- binding signal (ETV6): 1.17 fold enrichment (6-mer frequency, TF over GST control)
